Among the data in PubChem BioAssay (EPA / NIEHS) are AC50 and outcome values, retold here.

Read-out in assay [1]: C-C motif chemokine 2 (Homo sapiens) (UniProt P13500)
Kind of assay: BSK_KF3CT_MCP1: BioMAP Diversity Plus: KF3CT Assay for Monocyte Chemoattractant Protein 1 (MCP1/CCL2) Biomarker Activity (AID 2283073). To be noted: primary human keratinocytes with fibroblasts; actives raise or lower the signal. The essentials: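 Biomarker MCP-1 is measured by ELISA in primary human keratinocytes co-cultured with foreskin fibroblasts, 24 h after chemical treatment; DMSO serves as the negative control and activity baseline.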

Read-out in assay [2]: Matrix Metallopeptidase 9 (MMP9), MMP9 (gene 4318)
Description: BSK_KF3CT_MMP9: BioMAP Diversity Plus: KF3CT Assay for Matrix Metallopeptidase 9 (MMP9) Biomarker Activity (AID 2283074).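 On AC50: MMP9 protein level quantified by ELISA in the co-culture.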 To be noted: primary human keratinocytes with fibroblasts; actives raise or lower the signal. The gist of the method: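 Human keratinocyte and foreskin fibroblast co-culture exposed to chemicals for 24 h; MMP9 biomarker measured by ELISA, bidirectional fitting relative to DMSO; cytotoxicity tracked by SRB total protein staining in parallel cultures.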

Read-out in assay [3]: urokinase plasminogen activator (uPA), PLAU (gene 5328)
Description: BSK_KF3CT_uPA: BioMAP Diversity Plus: KF3CT Assay for urokinase plasminogen activator (uPA) Biomarker Activity (AID 2283075). Particulars: primary human keratinocytes with fibroblasts; actives raise or lower the signal. The gist of the method:
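Primary human keratinocyte/foreskin fibroblast co-culture exposed to chemical; uPA measured by ELISA at 24 h. Bidirectional fit versus DMSO, with parallel SRB total-protein staining for cytotoxicity.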

Read-out in assay [4]: CD40, CD40 (gene 958)
Kind of assay: BSK_LPS_CD40: BioMAP Diversity Plus: LPS Assay for CD40 Biomarker Activity (AID 2283076). To be noted: primary human HUVEC with PBMC; actives raise or lower the signal. The essentials:
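Using a multiplexed primary human co-culture (umbilical vein endothelium plus PBMC), CD40 was read by ELISA 24 h after dosing, with cytotoxicity tracked by sulforhodamine B staining of parallel cultures and activity fitted bidirectionally versus DMSO.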

Read-out in assay [5]: E-selectin (Homo sapiens) (UniProt P16581)
Kind of assay: BSK_LPS_Eselectin: BioMAP Diversity Plus: LPS Assay for Eselectin Biomarker Activity (AID 2283077). Particulars: primary human HUVEC with PBMC; actives raise or lower the signal. The gist of the method: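 Dose chemical onto LPS-driven HUVEC/PBMC co-culture; after 24 h, run ELISA for E-selectin; fit up- and down-going responses relative to DMSO control.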

Read-out in assay [6]: Interleukin-8 (IL8), CXCL8 (gene 3576)
Kind of assay: BSK_LPS_IL8: BioMAP Diversity Plus: LPS Assay for Interleukin-8 (IL8) Biomarker Activity (AID 2283078). To be noted: primary human HUVEC with PBMC; actives raise or lower the signal. The essentials:
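In this LPS system, chemical-treated human umbilical vein endothelium/PBMC co-cultures were harvested at 24 h for IL-8 ELISA.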

Assay [7] can be described thus: BSK_LPS_SRB: Viability Assessment in the BioMAP Diversity Plus: LPS Assay (AID 2283079).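 Further: total protein by sulforhodamine B absorbance as a cytotoxicity measure; measured one day after compound addition; fitted in both directions against DMSO so loss or gain of signal counts.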 Particulars: primary human HUVEC with PBMC. The gist of the method: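 Cytotoxicity endpoint in human endothelial–PBMC co-culture: 24 h exposure, then SRB (0.1%) staining, 560 nm read.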
Read-out in assay [8]: Interleukin-1 alpha (IL1a), IL1A (gene 3552)
Description: BSK_LPS_IL1a: BioMAP Diversity Plus: LPS Assay for Interleukin-1 alpha (IL1a) Biomarker Activity (AID 2283080). To be noted: primary human HUVEC with PBMC; actives raise or lower the signal. The essentials: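 Primary human HUVEC and PBMC co-culture stimulated with LPS is dosed and harvested at 24 h. Both increases and decreases in ELISA-measured IL-1a are scored relative to DMSO.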

Read-out in assay [9]: Monocyte Chemoattractant Protein-1 (MCP1), CCL2 (gene 6347)
Description: BSK_LPS_MCP1: BioMAP Diversity Plus: LPS Assay for Monocyte Chemoattractant Protein-1 (MCP1) Biomarker Activity (AID 2283081).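 On AC50: secreted MCP-1 protein quantified by ELISA in culture supernatant.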 Particulars: primary human HUVEC with PBMC; actives raise or lower the signal. The essentials: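 Values derive from bidirectional fitting against DMSO of ELISA-measured MCP-1 in a human primary endothelial and mononuclear cell co-culture, 24 h after chemical addition under LPS activation.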

A short description of assay [10]: BSK_LPS_PGE2: BioMAP Diversity Plus: LPS Assay for Prostaglandin E2 (PGE2) Biomarker Activity (AID 2283082).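 On AC50: secreted prostaglandin E2 measured by ELISA in LPS-stimulated co-culture.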 To be noted: primary human HUVEC with PBMC; actives raise or lower the signal. The essentials: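 LPS-activated HUVEC/PBMC co-culture; cmpd dosed, 24 h; PGE2 by ELISA; bidirectional fit vs DMSO; SRB (0.1%, TCA-fixed, 560 nm) in parallel plates for overt cytotox.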

Read-out in assay [11]: Macrophage colony-stimulating factor (MCSF), CSF1 (gene 1435)
Kind of assay: BSK_LPS_MCSF: BioMAP Diversity Plus: LPS Assay for Macrophage colony-stimulating factor (MCSF) Biomarker Activity (AID 2283083). Particulars: primary human HUVEC with PBMC; actives raise or lower the signal. The gist of the method:
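Bidirectional fit versus DMSO of ELISA-measured M-CSF in co-cultured human umbilical vein endothelial cells and PBMC, sampled 24 h after dosing.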

Read-out in assay [12]: Tissue Factor, F3 (gene 2152)
Kind of assay: BSK_LPS_TissueFactor: BioMAP Diversity Plus: LPS Assay for Tissue Factor Biomarker Activity (AID 2283084). Particulars: primary human HUVEC with PBMC; actives raise or lower the signal. The gist of the method:
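Read-out: CD142 ELISA, 24 h. System: LPS-driven human endothelial/PBMC co-culture. Analysis: up- or down-signal fitted against DMSO.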

Read-out in assay [13]: Tumor necrosis factor (Homo sapiens) (UniProt P01375)
Kind of assay: BSK_LPS_TNFa: BioMAP Diversity Plus: LPS Assay for Tumour Necrosis Factor alpha (TNFa) Biomarker Activity (AID 2283085). Particulars: primary human HUVEC with PBMC; actives raise or lower the signal. The gist of the method: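 Read-out is ELISA of TNFa in primary human endothelial cell–PBMC co-cultures at 24 h after compound. Activity in either direction was fitted against DMSO.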

Read-out in assay [14]: Vascular cell adhesion molecule 1 (VCAM1), VCAM1 (gene 7412)
Kind of assay: BSK_LPS_VCAM1: BioMAP Diversity Plus: LPS Assay for Vascular cell adhesion molecule 1 (VCAM1) Biomarker Activity (AID 2283086). Particulars: primary human HUVEC with PBMC; actives raise or lower the signal. The gist of the method:
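HUVEC + PBMC co-culture, LPS system; compound 24 h; VCAM-1 by ELISA; bidirectional fit vs DMSO control; parallel SRB (0.1%, TCA-fixed, 560 nm) for cytotoxicity.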

Read-out in a further assay: CD38, CD38 (gene 952)
Kind of assay: BSK_SAg_CD38: BioMAP Diversity Plus: SAg Assay for CD38 Biomarker Activity (AID 2283087). To be noted: primary human HUVEC with PBMC; actives raise or lower the signal. The essentials:
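Human HUVEC plus PBMC co-culture stimulated with superantigen; CD38 measured by ELISA 24 h after chemical dosing. Fluorescence read-out, bidirectional fit against DMSO; cytotoxicity tracked in parallel by SRB and Alamar Blue.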

Read-out in assay [15]: CD40, CD40 (gene 958)
Kind of assay: BSK_SAg_CD40: BioMAP Diversity Plus: SAg Assay for CD40 Biomarker Activity (AID 2283088). Particulars: primary human HUVEC with PBMC; actives raise or lower the signal. The essentials: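 Endpoint derived by fitting increases or decreases versus DMSO controls. CD40 is detected by fluorescence ELISA in a human vascular co-culture of endothelium and PBMC at 24 h.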

Read-out in a further assay: CD69, CD69 (gene 969)
Kind of assay: BSK_SAg_CD69: BioMAP Diversity Plus: SAg Assay for CD69 Biomarker Activity (AID 2283089).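 On AC50: cell surface CD69 protein quantified by ELISA with fluorescence detection.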 Particulars: primary human HUVEC with PBMC; actives raise or lower the signal. The essentials: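 Values derive from bidirectional fitting relative to DMSO vehicle. Cells: umbilical vein endothelium plus peripheral blood mononuclear cells, treated 24 h before fluorescent ELISA for CD69.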

Read-out in assay [16]: Monocyte Chemoattractant Protein-1 (MCP1), CCL2 (gene 6347)
Kind of assay: BSK_SAg_MCP1: BioMAP Diversity Plus: SAg Assay for Monocyte Chemoattractant Protein-1 (MCP1) Biomarker Activity (AID 2283090). Particulars: primary human HUVEC with PBMC; actives raise or lower the signal. The essentials: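 MCP-1 levels in the endothelial–PBMC SAg co-culture were quantified by ELISA at 24 h post-dosing; both increases and decreases versus DMSO scored. Cytotoxicity monitored by SRB total protein in parallel cultures.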

Read-out in assay [17]: E-selectin (Homo sapiens) (UniProt P16581)
Description: BSK_SAg_Eselectin: BioMAP Diversity Plus: SAg Assay for Eselectin Biomarker Activity (AID 2283091). Particulars: primary human HUVEC with PBMC; actives raise or lower the signal. The gist of the method:
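Endpoint values derive from bidirectional fitting relative to DMSO, using ELISA-measured E-selectin in a human vascular co-culture (umbilical vein endothelium plus PBMC) sampled 24 h after dosing.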

Read-out in assay [18]: Monokine induced gamma interferon (MIG), CXCL9 (gene 4283)
Kind of assay: BSK_SAg_MIG: BioMAP Diversity Plus: SAg Assay for Monokine induced gamma interferon (MIG) Biomarker Activity (AID 2283092). Particulars: primary human HUVEC with PBMC; actives raise or lower the signal. The gist of the method:
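Values reflect bidirectional fitting of ELISA-measured MIG against DMSO vehicle, taken 24 h after dosing of a co-culture of human umbilical vein endothelial cells and peripheral blood mononuclear cells.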

Broadly, the AC50 is the concentration at which the activity in the assay is half-maximal.

Several values for one entry are separate records, joined by “and”; a condition that tells them apart may be missing. Equal entries are not always repeated. The source holds several records for some structures; these can differ, active in one and inactive in another. Activity calls are given as the source filed them. How the source made its calls: active means hit-call score of the fitted dose curve at least 0.9, where 1 is the maximum; inactive means score below 0.9.

E-selectin (Homo sapiens), sequence (P16581 whole entry, looked up): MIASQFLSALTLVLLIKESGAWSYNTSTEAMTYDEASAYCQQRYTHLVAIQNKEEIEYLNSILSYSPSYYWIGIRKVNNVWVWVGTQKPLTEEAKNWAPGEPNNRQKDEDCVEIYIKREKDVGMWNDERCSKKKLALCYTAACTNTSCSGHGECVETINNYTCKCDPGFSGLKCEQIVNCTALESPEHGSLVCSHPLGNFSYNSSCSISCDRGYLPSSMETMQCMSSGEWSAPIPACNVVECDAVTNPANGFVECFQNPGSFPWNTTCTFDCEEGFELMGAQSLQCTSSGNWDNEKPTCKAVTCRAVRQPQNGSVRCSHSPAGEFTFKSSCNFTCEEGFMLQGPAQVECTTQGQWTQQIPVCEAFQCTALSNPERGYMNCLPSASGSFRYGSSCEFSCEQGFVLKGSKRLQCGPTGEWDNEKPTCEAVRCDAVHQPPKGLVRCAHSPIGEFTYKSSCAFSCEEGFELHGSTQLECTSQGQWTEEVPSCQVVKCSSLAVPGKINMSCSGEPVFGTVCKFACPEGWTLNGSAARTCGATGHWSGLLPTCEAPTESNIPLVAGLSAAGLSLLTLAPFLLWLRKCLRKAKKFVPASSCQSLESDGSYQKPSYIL
Tumor necrosis factor (Homo sapiens), sequence (P01375 whole entry, looked up): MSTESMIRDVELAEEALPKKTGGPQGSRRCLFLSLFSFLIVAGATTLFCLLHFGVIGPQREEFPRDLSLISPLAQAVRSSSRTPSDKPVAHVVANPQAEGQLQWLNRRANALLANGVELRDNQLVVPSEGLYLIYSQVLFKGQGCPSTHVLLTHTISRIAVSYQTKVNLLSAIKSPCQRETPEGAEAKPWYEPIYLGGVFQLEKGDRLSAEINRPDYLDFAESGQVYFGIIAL

For the compound `CCCCc1oc2ccccc2c1C(=O)c1cc(I)c(OCCN(CC)CC)c(I)c1`, the concentration at half-maximal activity (AC50) was 11.9 µM (active) in assay [1]; 6.54 µM (active) in [2]; 9.85 µM (active) in [3]; 13.9 µM (active) with CD40, CD40 (gene 958) [4]; 24.2 µM (active) in assay [5]; 25.9 µM (active) in assay [6]. For the same compound, the concentration at half-maximal activity (AC50) in assay [7] was 19.4 µM (active); in assay [8], 19.1 µM (active); in assay [9], 26.1 µM (active); in assay [11], 10.8 µM (active); in [12] it was 25.2 µM (active); in [13] it was 23.5 µM (active). In addition, the AC50 is 24.3 µM (active) in [14]; 12.4 µM (active) with CD38, CD38 (gene 952); 10.5 µM (active) in the assay with CD40, CD40 (gene 958) [15]; 11.4 µM (active) with CD69, CD69 (gene 969); 20.5 µM (active) in assay [16]; 22.7 µM (active) in assay [17]. Further, the AC50 in assay [18] is 22.9 µM (active). For the same compound, the result in [10] was inactive.

Take `OCC(F)(F)C(F)(F)C(F)(F)C(F)(F)C(F)(F)C(F)(F)C(F)(F)C(F)(F)C(F)(F)C(F)(F)C(F)(F)F`: the outcome in assay [1] is “inactive”; in [2] it was “inactive”; in assay [3] it was “inactive”; with CD40, CD40 (gene 958) [4], “inactive”; in assay [5], “inactive”; in assay [6], “inactive”. In addition, the outcome in assay [7] is “inactive”; in [9], “inactive”; in assay [11] it was “inactive”; in assay [13], “inactive”; in [14], “inactive”; in the assay with CD38, CD38 (gene 952) it was “inactive”. In addition, the outcome with CD40, CD40 (gene 958) [15] was “inactive”; in the assay with CD69, CD69 (gene 969), “inactive”; in assay [16], “inactive”; in assay [17], “inactive”; in assay [18], “inactive”. For the same compound, the AC50 in assay [8] is 186 nM (active) and 202 nM (active); in assay [10] it was 42.7 nM (active) and 227 nM (active); in assay [11], 0.417 µM (active); in [13], 1.01 µM (active); in the assay with CD38, CD38 (gene 952) it was 0.00623 µM (active).

As to `COCN(COC)c1nc(N(COC)COC)nc(N(COC)COC)n1`, the outcome in assay [1] was “inactive”; in [2] it was “inactive”; in [3], “inactive”; with CD40, CD40 (gene 958) [4], “inactive”; in assay [5], “inactive”; in assay [6], “inactive”. Moreover, the result in [7], in assay [8], in assay [9], in assay [10], in assay [11] and in assay [13] was inactive. Besides, the outcome in [14] is “inactive”; with CD38, CD38 (gene 952), “inactive”; with CD40, CD40 (gene 958) [15] it was “inactive”; with CD69, CD69 (gene 969), “inactive”; in assay [16] it was “inactive”; in [17], “inactive”.
